Reference: PubChem BioAssay (EPA / NIEHS)
Records with an inconclusive call do not appear. Calls of active or inactive are those of the source. How the source made its calls: active means hit-call score of the fitted dose curve at least 0.9, where 1 is the maximum; inconclusive means response in the unintended direction; inactive means score below 0.9.

Target: Peroxisome proliferator-activated receptor gamma (Homo sapiens) (UniProt P37231)
Assay: OT_PPARg_PPARgSRC1_0480: Odyssey Thera (OT) 8-hour Protein-Complementation Assay for Peroxisome Proliferator-activated Receptor Gamma / SRC-1 Co-activator (AID 2283387)
Method in brief: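 Protein-fragment complementation of split Venus YFP reports PPARg/SRC-1 interaction in HEK293T (transfected 48 h before treatment), exposed 8 h. Readout: N/C fluorescence ratio at 488 nm from imaging, Draq5 for segmentation, positive fit relative to DMSO.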

Chain of Peroxisome proliferator-activated receptor gamma (Homo sapiens) (P37231 whole entry, looked up): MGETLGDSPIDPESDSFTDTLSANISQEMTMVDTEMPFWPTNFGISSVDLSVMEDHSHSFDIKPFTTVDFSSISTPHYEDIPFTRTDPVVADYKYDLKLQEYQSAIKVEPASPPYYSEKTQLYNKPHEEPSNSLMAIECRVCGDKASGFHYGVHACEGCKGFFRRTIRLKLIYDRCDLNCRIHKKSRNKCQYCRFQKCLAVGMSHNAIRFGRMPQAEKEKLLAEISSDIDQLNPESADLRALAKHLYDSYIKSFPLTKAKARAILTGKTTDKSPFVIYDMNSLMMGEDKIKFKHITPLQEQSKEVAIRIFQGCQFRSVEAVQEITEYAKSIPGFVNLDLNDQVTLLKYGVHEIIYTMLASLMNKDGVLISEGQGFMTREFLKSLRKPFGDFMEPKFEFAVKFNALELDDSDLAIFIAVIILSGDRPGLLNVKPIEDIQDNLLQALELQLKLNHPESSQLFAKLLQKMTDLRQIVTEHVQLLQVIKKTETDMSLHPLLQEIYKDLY

outcome, inactive:
O=C(CCCN1CCC(O)(c2ccc(Cl)cc2)CC1)c1ccc(F)cc1
CCCCCCCCCCCC(=O)O
Cc1cc(C(C)(C)C)c(O)c(C(C)(C)C)c1
O=C(O)C(=O)O
Cc1ccc(C)c(S(=O)(=O)O)c1
CC(C)c1c(C(=O)Nc2ccccc2)c(-c2ccccc2)c(-c2ccc(F)cc2)n1CC[C@@H](O)C[C@@H](O)CC(=O)O
CCC(C)c1ccccc1O (stereo not given)
C[C@]12CC[C@@H]3c4ccc(O)cc4CC[C@H]3[C@@H]1C[C@@H](O)[C@@H]2O
CCCCCCCCCCCC
OCC(CO)(CBr)CBr
c1cnc2c(c1)ccc1cccnc12
NS(=O)(=O)O
O=C1NS(=O)(=O)c2ccccc21
CCCCC(CC)C(=O)O (stereo not given)
CC(C)[C@@H]1CC[C@@H](C)C[C@H]1O
O=S(=O)(O)c1ccccc1
NCCN

Target: Peroxisome proliferator-activated receptor gamma (Homo sapiens) (UniProt P37231)
Assay: OT_PPARg_PPARgSRC1_1440: Odyssey Thera (OT) 24-hour Protein-Complementation Assay for Peroxisome Proliferator-activated Receptor Gamma/ SRC-1 Co-activator (AID 2283388)
Method in brief: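 HEK293T cells transiently transfected with PPARg and SRC-1 fused via (Gly4Ser)2 linker to split Venus YFP fragments (IFP1/IFP2) were dosed 24 h; fixed, Draq5-stained, imaged at 488/635 nm; nuclear/cytoplasmic fluorescence ratio scored versus DMSO baseline, gain-of-signal.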

outcome, inactive:
O=C(CCCN1CCC(O)(c2ccc(Cl)cc2)CC1)c1ccc(F)cc1
CCCCCCCCCCCC(=O)O
Cc1cc(C(C)(C)C)c(O)c(C(C)(C)C)c1
O=C(O)C(=O)O
Cc1ccc(C)c(S(=O)(=O)O)c1
CC(C)c1c(C(=O)Nc2ccccc2)c(-c2ccccc2)c(-c2ccc(F)cc2)n1CC[C@@H](O)C[C@@H](O)CC(=O)O
CCC(C)c1ccccc1O (stereo not given)
C[C@]12CC[C@@H]3c4ccc(O)cc4CC[C@H]3[C@@H]1C[C@@H](O)[C@@H]2O
CCCCCCCCCCCC
OCC(CO)(CBr)CBr
c1cnc2c(c1)ccc1cccnc12
Cc1cc(Cc2cc(C)cc(C(C)(C)C)c2O)c(O)c(C(C)(C)C)c1
NS(=O)(=O)O
O=C1NS(=O)(=O)c2ccccc21
CCCCC(CC)C(=O)O (stereo not given)
CC(C)[C@@H]1CC[C@@H](C)C[C@H]1O
O=S(=O)(O)c1ccccc1
NCCN
